Assay results: PubChem BioAssay (NCI)
This is part of a sample that, as a whole, favours compounds with a hit. Of some 83,000 tested, about 20% had one in any assay.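 Assay: single dose, 48 h. Readout: percent growth (0 = no net growth; negative = cell death). Active: <10.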 Unmarked numbers belong to inactive results. The source made the active and inactive calls.

Assays:
Experiment in all cases: NCI-60 one-dose screen, 48 h (100 = growth as untreated, 0 = no growth, -100 = all killed)
Details in all cases: 10 µM unless noted
T-47D breast = tested on: T-47D breast
BT-549 breast = tested on: BT-549 breast
MDA-MB-435 melanoma = tested on: MDA-MB-435 melanoma
SW-620 colon = tested on: SW-620 colon
MCF7 breast = tested on: MCF7 breast
HCT-116 colon = tested on: HCT-116 colon
HCC-2998 colon = tested on: HCC-2998 colon
KM12 colon = tested on: KM12 colon

| Structure (SMILES) | growth (T-47D breast) | growth (BT-549 breast) | growth (MDA-MB-435 melanoma) | growth (SW-620 colon) | growth (MCF7 breast) | growth (HCT-116 colon) | growth (HCC-2998 colon) | growth (KM12 colon) |
| --- | --- | --- | --- | --- | --- | --- | --- | --- |
| COc1ccc(NS(=O)(=O)c2ccc(C)cc2)c([N+](=O)[O-])c1 | 93.5% | 104% | 111% | 103% | 99.7% | 106% | 99.6% | 104% |
| CC(=O)CCSc1ccc(OC(C)=O)cc1 | 91.9% | 96.5% | 104% | 105% | 102% | 97% | 89.7% | 99.9% |
| O=C1c2ccccc2C(=O)c2c(NCCN=Cc3ccccc3O)cccc21 | 63.6% | 73.4% | 71.5% | 35.4% | 32.4% | 15.4% | 30.9% | 48.7% |
| COc1cccc(-c2nc3occn3c2-c2ccnc(NCCCNS(=O)(=O)c3cccc(F)c3)n2)c1 | 29.3% | 96.1% | 63.2% | 115% | 78.1% | 82% | 127% | 92.6% |
| C=C1C(=O)O[C@H]2[C@H]1CC/C(CNC(=O)/C=C/c1ccc(Br)cc1)=C\CC[C@@]1(C)O[C@@H]21 | -41.3% (active) | -59.7% (active) | -47.8% (active) | -78.5% (active) | -66.7% (active) | -81.4% (active) | -92.6% (active) | 36.4% |
| C#CC(=O)Nc1cccc(Nc2nc3c(c(NCc4ccccc4)n2)CCCC3)c1 | -38.7% (active) | -70% (active) | -70.6% (active) | -46.7% (active) | -39.7% (active) | -78.8% (active) | -89.3% (active) | -53.4% (active) |
| COc1ccc(OC)c(/C=C/[C@H]2O[C@@H](C)[C@H](O)[C@@H]2O)c1 | 96% | 104% | 100% | 113% | 101% | 101% | 108% | 112% |
| CC(=O)N1c2ccccc2NC2=C(C(=O)N(C)C2(C)C)C1C (stereo not given) | 28.7% | 69.5% | -67.8% (active) | 24.2% | 16.4% | 24.9% | – | 19.8% |
| Nc1cc(N)c2cccnc2c1O | 93.4% | 90.3% | -83.9% (active) | 60% | 46.3% | 51.7% | – | 81.6% |
| O=S(=O)(NCCCNc1nccc(-c2c(-c3ccccc3)nc3occn23)n1)c1ccc(Cl)cc1 | 58.9% | 104% | 64.3% | 108% | 60.5% | 68.4% | 102% | 95.7% |
| COc1ccccc1Nc1cc(O)c2c(=O)cc(-c3ccccc3)oc2c1 | 31.4% | 40.9% | -24.3% (active) | 20.8% | 17.3% | 14.1% | 71.9% | 36.2% |
| O=C(Nc1ccc2ncnc(Nc3ccc(Oc4cccc(F)c4)c(Cl)c3)c2c1)c1ccc(CNCCO)cc1 | 42.6% | 85.5% | -86.3% (active) | -74% (active) | -67.2% (active) | -46.5% (active) | – | 12.9% |
| COc1cc2nc(-c3ccc(C(F)(F)F)cc3)cc(OCCCN3CCC(O)CC3)c2cc1OC | 24.7% | 26.5% | -29% (active) | 15.9% | 37.3% | 15% | 52.5% | 26.5% |
| COc1cc2nc(-c3ccc(C(F)(F)F)cc3)cc(OCCCN3CCCCC3)c2cc1OC | 35.3% | 39.3% | -6.42% (active) | 30.4% | 36.2% | 25.5% | – | 36.6% |
| Cc1ccc(/C=C/C(=O)c2ccc(N)cc2)c(C)c1 | 101% | 89.6% | 77% | -69.1% (active) | 35% | 35.8% | 106% | 63.3% |
| CSc1nc(O)c(-c2ccccc2)c(=O)[nH]1 | 100% | 103% | 101% | 98.8% | 96.3% | 99.4% | – | 103% |
| CCCCCCCCOc1ccc(/C=N/Nc2cc(C)nc3ccc(Cl)cc23)cc1 | 56% | 111% | -19.8% (active) | -70.4% (active) | -69.7% (active) | -69.9% (active) | – | -72.9% (active) |
